Measurements from paper PMC5540273 (PLoS ONE, 2017).

Experiments:
Conditions in all cases: concentration: 1 μM, replicates: in singlicate; n = 1
CLK2 = system: CLK2
CLK3 = system: CLK3
CLK4 = system: CLK4
CSF1R-autoinhibited = system: CSF1R-autoinhibited
CSF1R = system: CSF1R
CSK = system: CSK
CSNK1A1L = system: CSNK1A1L
CSNK1A1 = system: CSNK1A1
CSNK1D = system: CSNK1D
CSNK1E = system: CSNK1E
CSNK1G1 = system: CSNK1G1
CSNK1G2 = system: CSNK1G2
CSNK1G3 = system: CSNK1G3
CSNK2A1 = system: CSNK2A1
CSNK2A2 = system: CSNK2A2
CTK = system: T1, CTK
T1 construct: gene MATK

DAPK1 = system: DAPK1
DAPK2 = system: DAPK2
DAPK3 = system: DAPK3
DCAMKL1 = system: T2, DCAMKL1
T2 construct: gene DCLK1
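Also: KINOMEscan kinase panel screen.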

Row | Structure (SMILES) | %Inh (CLK2) [%] | %Inh (CLK3) [%] | %Inh (CLK4) [%] | %Inh (CSF1R-autoinhibited) [%] | %Inh (CSF1R) [%] | %Inh (CSK) [%] | %Inh (CSNK1A1L) [%] | %Inh (CSNK1A1) [%] | %Inh (CSNK1D) [%] | %Inh (CSNK1E) [%] | %Inh (CSNK1G1) [%] | %Inh (CSNK1G2) [%] | %Inh (CSNK1G3) [%] | %Inh (CSNK2A1) [%] | %Inh (CSNK2A2) [%] | %Inh (CTK) [%] | %Inh (DAPK1) [%] | %Inh (DAPK2) [%] | %Inh (DAPK3) [%] | %Inh (DCAMKL1) [%]
1 | COc1cccc(CC(=O)N2CCc3cc(-c4cn(C)c5ncnc(N)c45)ccc32)c1 [GSK2608899] | 0 | 13 | 0 | 0 | 96.9 | 14 | 8 | 0 | 39 | 77 | 23 | 5 | 29 | 14 | 15 | 0 | 2 | 0 | 21 | 26
2 | Cc1cccc(Nc2nc(N[C@H]3CCCC[C@H]3N)ncc2C(N)=O)c1.Cl [GSK986310] | 28 | 27 | 24 | 0 | 78 | 12 | 59 | 46 | 50 | 64 | 21 | 0 | 37 | 36 | 25 | 0 | 86 | 70 | 59 | 32
3 | N#Cc1cnc2cc(-c3cnc(CNCCN4CCOCC4)s3)ccc2c1Nc1ccc(Oc2ccccc2)cc1 [GW664114] | 0 | 0 | 95.2 | 17 | 19 | 96.7 | 7 | 0 | 0 | 39 | 19 | 0 | 25 | 0 | 5 | 26 | 26 | 0 | 2 | 19
4 | Fc1cc(Cl)ccc1Nc1ccnc2cc(-c3ccc(CN4CCSCC4)o3)ccc12 [GW560106] | 0 | 0 | 22 | 52 | 92.3 | 13 | 0 | 0 | 6 | 27 | 0 | 0 | 14 | 0 | 100 | 0 | 0 | 0 | 11 | 7
5 | CC(=O)Nc1cn2nc(Oc3cccc(NC(=O)c4cccc(C(F)(F)F)c4)c3)ccc2n1 | 13 | 54 | 0 | 82 | 100 | 44 | 21 | 12 | 4 | 44 | 3 | 0 | 41 | 0 | 0 | 0 | 0 | 1 | 6 | 20
6 | CCn1cnc2c(NCc3ccccc3)ncnc21 [SKF-96418] | 10 | 0 | 14 | 0 | 0 | 0 | 0 | 18 | 20 | 16 | 0 | 0 | 0 | 0 | 0 | 34 | 0 | 0 | 11 | 33
7 | Cc1cc(-c2c(-c3ccc(F)cc3)ncn2CCCN2CCOCC2)nc(N)n1 [SB-222517] | 30 | 0 | 16 | 17 | 14 | 7 | 0 | 17 | 7 | 1 | 0 | 8 | 0 | 0 | 0 | 0 | 0 | 21 | 38 | 40
8 | Nc1ncc(-c2ccc3nccc(-c4ccncc4)c3c2)cc1S(=O)(=O)N1CCCCC1 [GSK1693850] | 67 | 49 | 72 | 0 | 4 | 0 | 0 | 0 | 24 | 54 | 0 | 18 | 33 | 2 | 0 | 0 | 11 | 26 | 30 | 15
9 | Cc1cccc(Nc2nc(NCCN)ncc2C(N)=O)c1 [GSK1292139] | 22 | 47 | 0 | 23 | 88 | 22 | 76 | 72 | 52 | 84 | 6 | 0 | 26 | 34 | 29 | 0 | 52 | 25 | 38 | 16
